High-throughput results from PubChem.
IL-1B inflam inh – inhibitors of inflammasome signaling (IL-1 beta secretion); THP-1 LPS/ATP IL-1B secretion, AlphaLISA, 16 h; active compounds read low; activity change, % at 57.5 µM; 4.7% of 360,000 active; AID 743279; in the data active means activity change below about -50%; inconclusive means mostly about -30% to -49%; further: on the % scale 0 is the no-effect control and ±100 the full control effect
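Secreted IL-1B measured by AlphaLISA bead assay after 16 h compound exposure of THP-1 cells; compounds (final up to 57.5 uM) added 1 h before LPS (250 ng/mL) and ATP (1.25 mM) stimulation; lower signal means less secretion.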
Giardia killer – kills Giardia lamblia; activity change, % at 7.66 µM, hits read low; Giardia lamblia trophozoite viability; AID 540267; 0.15% of 340,000 active; in the data active means activity change below about -80%; inconclusive means between about -30% and that limit;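 further: parasites exposed to compound for two days anaerobically before the ATP read; on the % scale 0 is the no-effect control and ±100 the full control effect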
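Media and compound were dispensed first, then trophozoites at 100 cells/well; plates sat 48 hrs at 37 deg C without oxygen before ATP luminescence reagent was added and read after 15-30 min at room temperature.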
Vif-A3G inh – inhibitors of Vif-APOBEC3G interaction. Q9HC16. HeLa A3G-eYFP + Vif (tagged APOBEC3G with the HIV-1 protein that degrades it), YFP fluorescence, overnight. Potency, µM (highest dose often 46.1 µM), for the others: top-dose activity, negative = active, most hits filed as inhibitors. 0.076% of 410,000 active. AID 602310; further: potency means the concentration at half of the fitted maximal effect; on the % scale 0 is the no-effect control and ±100 the full control effect; nearly all actives have a fitted effect of over 60% in size
Target sequence (Q9HC16 whole entry, looked up): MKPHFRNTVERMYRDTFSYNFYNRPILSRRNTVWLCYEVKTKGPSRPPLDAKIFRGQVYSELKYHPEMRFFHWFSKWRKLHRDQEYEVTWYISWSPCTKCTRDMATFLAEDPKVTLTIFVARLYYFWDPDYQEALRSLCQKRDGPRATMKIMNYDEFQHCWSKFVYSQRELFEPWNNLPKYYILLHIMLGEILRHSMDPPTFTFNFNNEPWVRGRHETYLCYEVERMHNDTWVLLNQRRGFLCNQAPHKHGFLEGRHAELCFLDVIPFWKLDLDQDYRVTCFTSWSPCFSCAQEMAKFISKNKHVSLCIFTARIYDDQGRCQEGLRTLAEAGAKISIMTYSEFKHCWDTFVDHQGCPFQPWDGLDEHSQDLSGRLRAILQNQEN
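HeLa cells stably expressing Vif and C-terminally eYFP-tagged A3G, seeded overnight at 37 deg C, then exposed to compound by pintool overnight at 37 deg C. Rise in yellow fluorescence (Ex 488/Em 500-530, Acumen) marks blocked Vif-driven A3G degradation.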
MCF10A rerep – induces DNA re-replication in MCF 10a normal breast cells | MCF 10A DNA re-replication, Hoechst nuclear intensity, 48 h | Potency, µM (series often up to 46.1 µM), for inactives: at the top dose activity, positive = re-replication, usual class: activators | 2.9% of 350,000 active; further: potency means the concentration at half of the fitted maximal effect; % of control where 0% means no effect; nearly all actives have a fitted effect of over 50% in size
SW480 rereplic – DNA re-replication induction in SW480 cells | SW480 DNA re-replication, Hoechst DNA content imaging, 48 h | Potency, µM (top dose mostly 46.1 µM), for the others: at the top dose re-replication activation, most hits filed as activators | 1.8% of 340,000 active | AID 624297; further: potency means the concentration at half of the fitted maximal effect; % of control where 0% means no effect; nearly all actives have a fitted effect of over 55% in size
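250 cells/well; 23 nL cpd via pin tool; 48 hr, 37 C, 5% CO2; Hoechst 40 min; imager read of total nuclear intensity, ex 405/em 500-530 nm.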
Vif-A3F inh – Vif-A3F binding inhibition. HeLa A3F-eYFP + Vif (tagged APOBEC3F with the HIV-1 protein that degrades it), YFP fluorescence increase. Potency, µM (top dose mostly 46.1 µM), for the others: at the highest dose activity, negative = active. 0.2% of 390,000 active. AID 602313; further: potency means the concentration at half of the fitted maximal effect; % of control where 0% means no effect; nearly all actives have a fitted effect of over 65% in size
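HeLa cells stably expressing A3F-eYFP plus Vif, plated and incubated overnight at 37 deg C, then exposed to compounds overnight at 37 deg C. Blocked degradation read as raised yellow fluorescence (Ex 488/Em 500-530).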
* = called active by the depositor; u = inconclusive; x = no result shown; ! = not confirmed by another sample; [ ] = remark or other dose. Compounds with a hit are over-represented: about 6.9% of the library has one in this group of screens. Unless noted, the call rests on the fitted dose curve; in most records, active means well fitted curve in the direction sought with a large enough effect; inconclusive means small, poorly fitted or top-dose-only effect, or another doubt; inactive means no such curve, though single readings can be large; an effect the other way counts as inactive or inconclusive.

SMILES | IL-1B inflam inh | Giardia killer | Vif-A3G inh | MCF10A rerep | SW480 rereplic | Vif-A3F inh
COc1ccc(/C(C)=N\NS(C)(=O)=O)c(OC)c1 | 0 | 10 | 0% | -6% | 0.58µM* | 12%
Cc1ccc(Cl)cc1N1CCN(C(=O)c2ccc(NS(=O)(=O)c3c(C)noc3C)cc2)CC1 | -17 | 7 | -3% | 15µM* | u | -22%
O=C(NNc1cc(C(F)(F)F)nc2ccccc12)Nc1cccc(Cl)c1 | -89* | -19 | -9% | u | 4% | 13%
CC(=O)c1c(C)oc2ccc(N(C(C)=O)S(=O)(=O)c3ccc(Br)cc3)cc12 | -1 | 14 | -5% | u | -5% | 7%
COC(=O)[C@H]1C[C@H](OC(=O)NC2CCCC2)[C@@]2(O)CN(S(=O)(=O)c3ccc(C)cc3)CC2[C@H]1C(=O)OC (some centres not stated) | -18 | x | 2% | x | x | -5%
FC(F)(F)c1ccc(N2CCOCC2)c(Nc2nc3ccccc3n3cnnc23)c1 | -61* | -7 | -3% | 23µM* | u | -9%
COc1cc(C=c2c3ccccc3n3c2cc(-c2ccccc2)[n+]3C)cc(OC)c1OC | -26 | 0 | -9% | u | u | u
Cc1ccc(S(=O)(=O)/N=C2\C=C(Nc3cccc(C(=O)O)c3)C(=O)c3ccccc32)cc1 | -93* | 9 | -4% | u | u | 3%
Nc1nc2nc(-c3ccccc3)cc(C(F)(F)F)c2s1 | -73* | -2 | 2% | 6% | 0% | -13%
CCOC(=O)c1cnc2c(OC)cccc2c1N1CCN(c2ccc(OC)cc2)CC1 | -19 | 11 | 1% | 2% | -1% | -4%
Cc1ccc(NC=C(S(=O)(=O)c2ccccc2)S(=O)(=O)c2ccccc2)c(C)c1 | -15 | -14 | 2% | u | 10% | 13%
O=C(Nc1ccc(O)c2c(=O)cc(-c3ccccc3Cl)oc12)c1cc(Cl)cc(Cl)c1 | x | 17 | 2% | x | x | x
COc1ccc(Sc2ccc(NC(=O)c3ccccc3Cl)cc2C#N)cc1 | -11 | -9 | u | u | u | -4%
COc1ccc(NC(=O)/C(Cl)=C(/Cl)S(=O)Cc2ccc(Cl)cc2)cn1 (configuration not stated) | -102* | -4 | u | u | u | 7%
Cc1ccc(C)c(CN2C(=O)c3ccccc3S(=O)c3ccc(C(=O)NCCc4ccc(Cl)cc4)cc32)c1 (configuration not stated) | x | x | 4% | x | x | 2%
COc1ccc(-c2cc(=O)oc3cc4occ(C)c4cc23)cc1 | 11 | -8 | -17% | u | u | 1%
O=C(CN(c1ccc(Cl)cc1)S(=O)(=O)c1ccc(Cl)c([N+](=O)[O-])c1)NCCc1ccccc1 | u | -23 | -7% | 3.7µM* | -15% | 3%
Cc1ccccc1-c1noc(-c2cc(C(C)C)[nH]n2)n1 | x | x | 0% | x | x | -14%
Cc1sc(-c2ccccn2)nc1OC(=O)c1ccc(Cl)c(Cl)c1 | 18 | -21 | 0% | 0% | 0% | -12%
O=C(CNC(=O)C1CCCCC1)OCC(=O)c1ccc2c(c1)CCC2 | x | 6 | -5% | x | x | x
CC(=O)c1ccc(N2CCN(C(=O)CCS(=O)(=O)c3ccc4c(c3)oc(=O)n4C)CC2)cc1 | x | x | 5% | x | x | -1%
Cn1c2ccccc2c(=O)c2ccc(NCc3ccc4c(c3)OCO4)cc21 | -4 | -11 | -2% | u | 3% | 1%
CCOC(=O)c1c(CN2CCN(Cc3ccccc3)CC2)n(C)c2cc(Br)c(OC)cc12 | -10 | 23 | 6% | 12% | -5% | 1%
CCc1ccc(C(=O)c2cn(CC(=O)Nc3cc(OC)ccc3OC)c3nc(C)ccc3c2=O)cc1 | x | x | 2% | x | x | -2%
O=C(Nc1cc2c(cc1C(=O)c1cccc(Br)c1)OCCO2)c1ccccc1F | x | x | -1% | x | x | 0%
SMILES | IL-1B inflam inh | Giardia killer | Vif-A3G inh | MCF10A rerep | SW480 rereplic | Vif-A3F inh
N#Cc1ccccc1S(=O)(=O)N1CCCC(c2nc3c(nnn3Cc3cccc(Cl)c3)c(=O)[nH]2)C1 (configuration not stated) | x | x | -16% | x | x | -2%
CCN1CCN(C2=C(NS(=O)(=O)c3ccccc3)C(=O)c3ccccc3C2=O)CC1 | 54 | 40 | -16% | u | 18µM* | 8%
Cc1ccc(C)c(Cn2c(=O)n(Cc3ccccc3)c(=O)c3sc4ccccc4c32)c1 | x | x | 5% | x | x | 2%
COc1cccc2sc(Nc3nnc(-c4ccc(F)cc4)o3)nc12 | 15 | -4 | u | 26µM* | u | u
COc1ccc(-c2ccc3c(c2)C2CC3CCN2)cc1 (configuration not stated) | -16 | -23 | 2% | 21µM* | 27% | -6%
Cc1cccc(NC(=O)CSc2nnc(-c3ccco3)c(-c3ccco3)n2)c1C | -87* | -2 | -6% | u | 1% | -7%
C#CCOCCOCCOCCNc1nc(N2CCN(C(=O)CCCCCCCCCCNC(=O)[C@H](CCCCN)n3cc(C)nn3)CC2)nc(N2CCN(C(=O)CCCCCCCCCCNC(=O)[C@H](CCCCN)n3cc(CCCC(=O)O)nn3)CC2)n1 | 0 | -17 | -2% | 8% | -6%[9.22 µM] | 5%
CCOc1ccc(N2C(=O)/C(=C/c3ccccc3)N=C2SC)cc1 | 7 | -22 | 0% | 5.8µM* | 7% | -13%
CC(=O)Nc1ccc(Nc2nc3ccccc3nc2NS(=O)(=O)c2ccc(Cl)c([N+](=O)[O-])c2)cc1 | -108* | -15 | u | u | 3% | -1%
O=C(C[n+]1cc(-c2ccc(F)cc2)n2c1CCC2)N1c2ccccc2Sc2ccccc21 | -50* | 2 | 3% | u | 23% | -9%
CC(C)(C)c1ccc(OCCCn2ccnc2)cc1 | -68* | u | 0% | u | 2% | -6%
O=C1Cc2ccccc2C(c2ccc(Cl)cc2)N1 (configuration not stated) | 3 | -7 | -4% | u | -2% | 1%
COc1ccc(-c2cc(C(F)(F)F)nc(SCCC(=O)Nc3ccc(OC)c(OC)c3)n2)cc1 | x | x | -1% | x | x | -8%
CN1CCN(c2nc(NCCOC34CC5CC(CC(C5)C3)C4)nc(OCC(F)(F)F)n2)CC1 | -80* | -5 | 0% | 3% | -3% | -21%
COc1ccc(N2CCN(C(CNC(=O)CC(C)C)c3ccc4c(c3)OCO4)CC2)cc1 (configuration not stated) | x | x | 2% | x | x | -1%
Cc1ccc(CN2CCCn3nc(C(=O)NCCc4ccc(Cl)cc4)cc3C2=O)cc1 | x | x | 4% | x | x | -1%
